# Measurements reported in PubChem BioAssay AID493248 (Broad Institute, 2011).
# Screen size: about 2,300 compounds; about 1,400 (61%) were called active. Inconclusive results (about 7%) are left out. The rule behind the calls is not given here. The set was probably picked from earlier hits. A selection follows. Results with a measured potency or affinity are listed apart.
# Target: FAD-linked sulfhydryl oxidase ALR (Homo sapiens) (UniProt P55789)
# Assay: ALR-catalysed DTT oxidation blockers – biochemical, H2O2 detection, luminescence, cherry-pick, dose response (AID 493248)
# Conditions: purified ALR, H2O2 HRP-luminol luminescence; at 10 µM (top of the series)
# Sequence of FAD-linked sulfhydryl oxidase ALR (Homo sapiens) (P55789 whole entry, looked up): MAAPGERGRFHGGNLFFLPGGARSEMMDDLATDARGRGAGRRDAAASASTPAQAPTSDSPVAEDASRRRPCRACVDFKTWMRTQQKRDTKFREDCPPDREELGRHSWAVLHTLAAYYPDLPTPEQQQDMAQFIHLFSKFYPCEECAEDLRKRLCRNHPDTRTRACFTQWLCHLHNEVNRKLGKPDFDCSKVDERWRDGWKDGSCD
row,Structure (SMILES),"activity change, negative = inhibition [%]"
1,CN1CCN(c2ccc(NC(=O)c3ccc(Cl)cc3)cn2)CC1,-19.7
2,COc1cc(OC)cc(C(=O)N2CCC(N3CCN(c4ccccc4)CC3)CC2)c1,-61.4
3,CC(=O)NN1C(=O)/C(=C\c2ccc(O)cc2)SC1=S,-79.9
4,O=C(C1CC1)N1CCN=C1SCc1ccc(Cl)cc1,-64.3
5,O=C1c2ccccc2CSc2c(O)cccc21,-28.4
6,O=C(C1CC1)N1CCN=C1SCc1ccc(F)cc1,-51.5
7,CC(=O)Nc1ccc(S(=O)(=O)NNc2ccc([N+](=O)[O-])cc2)cc1,-103
8,CN(C)/C=N/c1sc2c(c1C#N)CCC2,25.9
9,COC(=O)c1ccc(NC(=O)c2ccc(C)cc2)o1,-4.94
10,CC(=O)Nc1cccc(N2CCCC2=O)c1,-18.2
11,CN(C)c1ccc(/C=N/NC(=O)c2cccc(N3CCCC3=O)c2)cc1,-16.6
12,CCc1c(C)sc(NC(=O)c2cc(C)no2)c1C#N,-63.3
13,COC(=O)c1ccc2[nH]c3c(c2c1)CC(C)CC3 (stereo unspecified),-6.7
14,Cc1nc2ccc(S(=O)(=O)N(C)CC(=O)NCc3ccc(N(C)C)cc3)cc2s1,-41.2
15,CCN1C(=O)c2ccc(C(=O)Nc3ccc(O)cc3C)cc2C1=O,-50.1
16,CN(Cc1nc2ccccc2n1C)c1ccccc1,-32.4
17,CCN(Cc1nc2ccccc2n1C)c1ccccc1,-11.5
18,CCn1c(-c2ccc(N)cc2)nc2ccccc21,-17.3
19,CCn1c(CN(C)c2ccccc2)nc2ccccc21,-7.07
20,O=C(Nc1ccc(O)cc1)c1cc2n(n1)C(C(F)(F)F)CC(c1ccco1)N2 (stereo unspecified),-82.6
21,c1ccc2c(-c3csc(-c4ccncc4)n3)c[nH]c2c1,-10.2

row,Structure (SMILES),"activity change, negative = inhibition [%]"
1,COc1cc(C=NNC(=O)c2ccc(NS(=O)(=O)c3cccs3)cc2)cc(Br)c1O,165
2,CCCCCCC(=O)N/N=C/c1ccco1,-28.6
3,COc1nc(-c2ccccc2Cl)ccc1C#N,-32.6
4,Cc1ccc2cn[nH]c2c1N,-36.2
5,O=S(=O)(Nc1ccccc1O)c1ccc(Cl)nc1,-36.8
6,COc1ccc(N2C(=O)CC(NNc3ncc(Cl)cc3Cl)C2=O)cc1 (stereo unspecified),-50.3
7,CC1=NN(C(=O)c2ccc(Br)cc2)C(O)(c2ccccc2)C1 (stereo unspecified),286
8,Cc1noc(C)c1S(=O)(=O)N(CC(=O)NCc1ccc2c(c1)OCO2)c1ccc(C(C)C)cc1,1.03
9,O=C(NCc1ccc2c(c1)OCO2)C1CC(=O)N(c2ccc(O)cc2)C1 (stereo unspecified),-108
10,O=c1[nH]n(-c2ccc(Cl)cc2)c2ncccc12,291
11,O=C(CCCC(=O)c1ccccc1)Nc1ccc(O)cc1,182
12,S=c1[nH]nc(Cc2noc3ccccc23)n1-c1ccc(Cl)cc1,-49.3
13,COc1ccc(OC)c(/C(C)=N/Nc2ccc(C(=O)O)cc2)c1,-31.7
14,COc1ccc(CNc2nc3ccccc3n2CCN2CCCCC2)cc1,35.3
15,O=C(O)c1ccc(N(c2ccccc2)c2ccccc2)cc1,-77.1
16,Brc1c(CSc2nnc(-c3ccco3)o2)nc2ccccn12,-95.5
17,CCN(c1ccc(C)c(C)c1)S(=O)(=O)c1ccc2c(c1)CCN2C(=O)CCC(=O)O,-9.61
18,CCc1c(C)[nH]n(-c2ccc(Oc3ccccc3)c(S(=O)(=O)O)c2)c1=O,-7.16
19,Cc1cc(-c2n[nH]c(=S)o2)c(C)n1-c1ccccc1,19.3
20,COc1ccc(-c2csc(N(CCCN(C)C)C(=O)c3ccc(F)cc3)n2)cc1,-32.9
21,CS(=O)(=O)N1CCN=C1SCc1cccc(F)c1,-0.153

row,Structure (SMILES),"activity change, negative = inhibition [%]"
1,CCCS(=O)(=O)N1CCN=C1SCc1ccc(F)cc1,-0.819
2,S=c1[nH]nc(-c2c[nH]c3ccccc23)o1,-89
3,CCn1c(-c2cc(OC)c(OC)c(OC)c2)n[nH]c1=S,-1.45
4,CCCCCCCCN1[C@@H](CC(=O)O)c2ccc(C(F)(F)F)cc2S1(=O)=O,-22.2
5,COc1cccc2c3c(c(=O)[nH]c12)CCC(C)(C)O3,-20.3
6,CCn1c(SCc2nc3sc(C(=O)O)c(C)c3c(=O)[nH]2)nc2ccccc21,-10.8
7,Cc1ccsc1C=Nc1ccc(O)cc1,-98
8,Nc1ccc(Oc2cc(N)cc(Oc3ccccc3)c2)cc1,29.7
9,Cc1cccc(Oc2ccc(N)cc2)c1,-1.09
10,CNc1nn(-c2cccc(Cl)c2)nc1N,-9.08
11,c1ccc(-c2cnc(CN3CCN(c4ccccc4)CC3)o2)cc1,-44.8
12,COc1cccc(/C=N/n2c(-c3n[nH]c4c3CCC4)n[nH]c2=S)c1O,-33.1
13,CCCC(C)NC(=O)Cc1ccc(Br)cc1 (stereo unspecified),60.9
14,CCCN1CCC(=O)N([C@H](CSc2ccc(OC)cc2)c2ccccc2)CC1,1.83
15,O=S1(=O)N=C(Nc2ccc(O)cc2)c2ccccc21,176
16,Cc1ccc(-c2c(C(=O)O)c(C(=O)O)c3n2CSC3)cc1,-43.7
17,Cc1n[nH]c(=S)n1/N=C/c1ccccc1,-93.3
18,S=c1[nH]nc(-c2ccco2)n1/N=C/c1ccccc1,0.752
19,Cc1cc(C(=O)NC2CCCc3c2cnn3-c2ccc(C)c(C)c2)no1 (stereo unspecified),-8.68
